Most compounds without a hit are left out; they make up all but 3.7% or so of the library.
TIM10 inh – growth inhibitors of TIM10 yeast strain; S. cerevisiae TIM10 strain growth, BacTiter-Glo luminescence, 24 h; inhibition, % at 10 µM; 1.4% of 330,000 active; AID 463195;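 active = inhibition of 40% or more at the single tested concentration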;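 note: wild-type TIM10 isogenic control strain grown at permissive 25 °C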
PfHsp90 yeast 2 – reduces growth (ATP signal) of yeast expressing P. falciparum Hsp90; S. cerevisiae expressing PfHsp90, BacTiter-Glo ATP, 48 h; yeast lacking PDR1 and PDR3 efflux regulators; inhibition, % at 9.4 µM; 0.32% of 310,000 active; AID 504621;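 active = every replicate shows inhibition above about 80%, whatever the replicate mean, limit read from the data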;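 note: 0% = DMSO neutral controls and 100% = 20 µM radicicol positive controls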
tim23-1 inh – inhibits growth of tim23-1 mutant yeast; S. cerevisiae tim23-1 growth, BacTiter-Glo luminescence, 24 h; 1.3% of 330,000 active; inhibition, % at 20 µM; AID 463212;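 active = growth inhibition of the mutant yeast at or above 50%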;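 note: temperature-sensitive mutant grown at 25 °C; plate controls were DMSO-treated mutant yeast for no effect and medium wells lacking yeast for full effect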
Rce1 inh – yeast Ras-converting enzyme inhibition; Q03530; AID 2563; yeast membranes, quenched prenylated peptide cleavage fluorescence; 0.27% of 290,000 active; calls only;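 active = fall in fluorescence gain of 50% or more versus controls, with final raw signal at or below 3038400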;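 note: plate controls were neutral control wells for no effect and wells lacking membranes for full effect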
Target sequence (Q03530 whole entry, looked up): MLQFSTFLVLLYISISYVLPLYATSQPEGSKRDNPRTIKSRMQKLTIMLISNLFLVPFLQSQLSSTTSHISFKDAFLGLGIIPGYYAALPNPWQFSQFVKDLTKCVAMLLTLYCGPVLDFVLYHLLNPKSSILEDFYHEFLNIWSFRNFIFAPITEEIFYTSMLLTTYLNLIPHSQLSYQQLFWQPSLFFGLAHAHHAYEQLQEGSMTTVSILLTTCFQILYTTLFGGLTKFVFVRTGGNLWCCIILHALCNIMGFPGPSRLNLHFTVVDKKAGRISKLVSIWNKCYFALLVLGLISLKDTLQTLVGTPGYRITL
tim10-1 inh – tim10-1 yeast growth inhibition | S. cerevisiae tim10-1 ts strain growth, BacTiter-Glo, 24 h | inhibition, % at 20 µM | 2.2% of 330,000 active;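 active = inhibition of at least 40%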;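 note: mutant grown at 25 °C; 0% = DMSO wells with yeast and 100% = wells holding no yeast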
tim23-1 conf – confirmation of tim23-1 mutant yeast growth inhibitors | shares compounds with tim23-1 inh | 83% of 4,400 active | inhibition, % at 20 µM | S. cerevisiae tim23-1 growth, BacTiter-Glo luminescence, 24 h;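 active = inhibition above about 39% in either of two replicate wells at 20 µM, limit read from the data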;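 note: temperature-sensitive tim23-1 mutant grown at 25 °C; 0% = DMSO wells with yeast and 100% = medium wells without yeast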
* = called active by the depositor.

How did Cc1ccc2oc(C(Cl)(Cl)Cl)cc(=O)c2c1 do in these assays?
TIM10 inh: 30; tim23-1 inh: 75*; Rce1 inh: inactive; tim10-1 inh: 38; tim23-1 conf: 76*

What do the screens show for `Cn1c(C=O)c(C#Cc2ccccc2)c2ccccc21`?
TIM10 inh: 21; PfHsp90 yeast 2: 1; tim23-1 inh: 58*; tim10-1 inh: 14; tim23-1 conf: 63*

What do the screens show for `O=C(Cc1cccc([N+](=O)[O-])c1)Nc1ccc(C(=O)N2CCCCC2)cc1`?
TIM10 inh: 6; PfHsp90 yeast 2: 43; tim23-1 inh: 19; tim10-1 inh: 11

How did CCOC(=O)Nc1sc2nc(C)cc(C)c2c1-n1cccc1 do in these assays?
TIM10 inh: 13; tim23-1 inh: 51*; Rce1 inh: inactive; tim10-1 inh: 29; tim23-1 conf: 29

How did CCC(Oc1ccccc1)C(=O)N(C)CC(=O)N(CC(C)C)c1c(N)n(CC(C)C)c(=O)[nH]c1=O (stereo not given) do in these assays?
TIM10 inh: 6; tim23-1 inh: 8; Rce1 inh: inactive; tim10-1 inh: 6

What do the screens show for `Cc1csc2c(N3CCN(C(=O)NC(C)(C)C)CC3)ncnc12`?
TIM10 inh: 12; PfHsp90 yeast 2: -16; tim23-1 inh: 8; Rce1 inh: inactive; tim10-1 inh: 9

What do the screens show for `OCCCn1c(C2CCCN2c2nc(-c3ccc(F)cc3)cs2)nc2cc(C(F)(F)F)ccc21` (stereo not given)?
TIM10 inh: -36; tim23-1 inh: 18; Rce1 inh: inactive; tim10-1 inh: 5

Results for CC(C)c1ccc(C(=O)CN2C(=O)NC3(CCc4ccccc43)C2=O)cc1 (stereo not given) ?
TIM10 inh: 26; PfHsp90 yeast 2: 12; tim23-1 inh: 54*; tim10-1 inh: 19; tim23-1 conf: 44*

Results for Clc1ccccc1-c1ccc2ncnc(NCc3cccs3)c2c1 ?
TIM10 inh: 31; PfHsp90 yeast 2: -22; tim23-1 inh: 54*; tim10-1 inh: 27; tim23-1 conf: 34

Results for C/C(=N\Nc1ccc(F)cc1)c1ccc(N2CCOCC2)c(F)c1 ?
TIM10 inh: 12; PfHsp90 yeast 2: 7; tim23-1 inh: 26; Rce1 inh: inactive; tim10-1 inh: -7

How did CN(C)c1ccc(/C=N/NC(=O)c2ccc3c(c2)OCCO3)cc1 do in these assays?
TIM10 inh: 8; PfHsp90 yeast 2: -24; tim23-1 inh: 58*; Rce1 inh: inactive; tim10-1 inh: -9; tim23-1 conf: 38

What do the screens show for `Cc1ccc(NC(=O)CN2CCCC2c2cccn2C)cc1C` (stereo not given)?
TIM10 inh: 1; PfHsp90 yeast 2: -5; tim23-1 inh: 8; tim10-1 inh: 13

Results for O=C(NC(=S)Nc1ccccc1Br)C1CCCCC1 ?
TIM10 inh: 39; PfHsp90 yeast 2: -36; tim23-1 inh: 56*; tim10-1 inh: 27; tim23-1 conf: 38

Results for CCOc1ccc(C(C(=O)NC(C)(C)C)N(CCOC)C(=O)CCC(=O)Nc2nccs2)cc1 (stereo not given) ?
TIM10 inh: 9; PfHsp90 yeast 2: -37; tim23-1 inh: 8; Rce1 inh: inactive; tim10-1 inh: -2

What do the screens show for `CN(C)c1ccc(C(=S)N2CCN(c3ccc([N+](=O)[O-])cc3)CC2)cc1`?
TIM10 inh: 6; PfHsp90 yeast 2: 9; tim23-1 inh: -24; Rce1 inh: inactive; tim10-1 inh: 3

How did COc1ccc(CCCC(=O)N/N=C/c2ccc(C)cc2)cc1 do in these assays?
TIM10 inh: 0; PfHsp90 yeast 2: -19; tim23-1 inh: 56*; Rce1 inh: inactive; tim10-1 inh: 31; tim23-1 conf: 51*

What do the screens show for `c1ccc2c3c([nH]c2c1)-c1[nH]ncc1CC3`?
TIM10 inh: 3; PfHsp90 yeast 2: -1; tim23-1 inh: 61*; Rce1 inh: inactive; tim10-1 inh: 13; tim23-1 conf: 38

How did Cc1ccc(NC(=S)NC(=O)C2CCCC2)cc1C do in these assays?
TIM10 inh: 22; PfHsp90 yeast 2: 10; tim23-1 inh: 54*; Rce1 inh: inactive; tim10-1 inh: 29; tim23-1 conf: 42*

Results for CCOc1cc(CNCCSc2nnnn2C)cc(Br)c1OCc1ccc(F)cc1 ?
TIM10 inh: 26; PfHsp90 yeast 2: -48; tim23-1 inh: 16; Rce1 inh: inactive; tim10-1 inh: 24

How did Fc1ccc(N2CCN(Cc3nnc(-c4ccccc4)o3)CC2)cc1 do in these assays?
TIM10 inh: -14; PfHsp90 yeast 2: 23; tim23-1 inh: 26; tim10-1 inh: 6

What do the screens show for `COc1ccc(NC(=S)N(C)CC2COc3ccccc3O2)cc1` (stereo not given)?
TIM10 inh: 20; PfHsp90 yeast 2: 1; tim23-1 inh: 29; Rce1 inh: inactive; tim10-1 inh: 23

What do the screens show for `COc1ccc2c(c1)c1nnc(SCC(=O)N3C(C)CCCC3C)nc1n2C` (stereo not given)?
TIM10 inh: 21; tim23-1 inh: 19; Rce1 inh: inactive; tim10-1 inh: 33

How did COc1cc(OC)cc(C(=O)N[C@H](C(=O)Nc2ccc(S(=O)(=O)N(C)C)cc2)C(C)C)c1 do in these assays?
TIM10 inh: 6; PfHsp90 yeast 2: 31; tim23-1 inh: 28; Rce1 inh: inactive; tim10-1 inh: 38

What do the screens show for `Nc1ncnc2c1ncn2[C@@H]1O[C@H](CO)C[C@@H]1O`?
TIM10 inh: -2; tim23-1 inh: 56*; Rce1 inh: inactive; tim10-1 inh: 37; tim23-1 conf: 59*

What do the screens show for `CC1(C)CC(=O)C(N=Nc2ccc3ncsc3c2)=C(O)C1`?
TIM10 inh: 14; PfHsp90 yeast 2: -6; tim23-1 inh: 60*; Rce1 inh: inactive; tim10-1 inh: 2; tim23-1 conf: 30

Results for Cc1noc(C)c1C(=O)OCC(=O)Nc1ccccc1SCC#N ?
TIM10 inh: 2; PfHsp90 yeast 2: -3; tim23-1 inh: -1; tim10-1 inh: 5

What do the screens show for `Cc1[nH]n(-c2ccccc2)c(=O)c1C(c1ccc(O)c([N+](=O)[O-])c1)c1c(C)[nH]n(-c2ccccc2)c1=O`?
TIM10 inh: 17; PfHsp90 yeast 2: -25; tim23-1 inh: 32; Rce1 inh: inactive; tim10-1 inh: 32

What do the screens show for `O=C(N/N=C/C(Cl)=C\c1ccccc1)c1cccs1`?
TIM10 inh: 25; PfHsp90 yeast 2: 6; tim23-1 inh: 64*; Rce1 inh: inactive; tim10-1 inh: -27; tim23-1 conf: 64*

How did COc1ccc(NC(=O)c2cc(S(=O)(=O)NCC3COc4ccccc4O3)ccc2F)cc1 (stereo not given) do in these assays?
TIM10 inh: 31; PfHsp90 yeast 2: 9; tim23-1 inh: 58*; Rce1 inh: inactive; tim10-1 inh: 35; tim23-1 conf: 65*

What do the screens show for `Cc1ccc2c(Cl)c(C)c(N3CCCCC3)nc2n1`?
TIM10 inh: 17; PfHsp90 yeast 2: -23; tim23-1 inh: 67*; Rce1 inh: inactive; tim10-1 inh: 27; tim23-1 conf: 58*

Assay outcomes: PubChem, several laboratories
